Molecules are shown by their SMILES.

Here are results for nine molecules from the supplement of paper PMC10811239.

Assay [1] has as its system LEGO organoid PTCC (PTEN-/-; TP53-/-; CDKN2A-/-; CDKN2B-/-). As to the kind of experiment: bioluminescence (viable cell) signal fold change after vs before treatment, normalised to DMSO (ratio); higher = more tumour cell growth / less inhibition. The following applies: 10 µM; treatment time 6 days. The protocol:
(§1)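 Luc2-labelled iPSC-derived glioblastoma-like organoids (LEGOs, genotypes PT = PTEN-/-;TP53-/-, PTCC = plus CDKN2A/B-/-, PTN = plus NF1-/-) were treated with 10 uM drug for 6 days (applied every other day) at 37 C. Bioluminescence imaging was done before treatment and 2 days after the last dose. BLI signals were normalised to the DMSO control on the same day and then to the pre-treatment signal (N=3).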

Assay [2] concerns LEGO organoid PTN (PTEN-/-; TP53-/-; NF1-/-). The description is as above. The following applies: 10 µM; treatment time 6 days. The protocol:
as §1

Regarding `NC(=O)N1c2ccccc2C=Cc2ccccc21` [Carbamazepine], the bioluminescence in assay [1] worked out at 0.95; in assay [2] it was 1.42.
For `CS(=O)(=O)CCNCc1ccc(-c2ccc3ncnc(Nc4ccc(OCc5cccc(F)c5)c(Cl)c4)c3c2)o1.Cc1ccc(S(=O)(=O)O)cc1.Cc1ccc(S(=O)(=O)O)cc1` [Lapatinib Ditosylate], in that order: 1.03 and 0.778.
Take `Cc1nc(Nc2ncc(C(=O)Nc3c(C)cccc3Cl)s2)cc(N2CCN(CCO)CC2)n1` [Dasatinib]: the bioluminescence in assay [1] is 0.977; in assay [2], 2.
Turning to `CS(=O)(=O)OCCCCOS(C)(=O)=O` [Busulfan], the bioluminescence in assay [1] was 1.3; in assay [2], 2.3.
For `CN(C)CCC[C@@]1(c2ccc(F)cc2)OCc2cc(C#N)ccc21.O=C(O)C(=O)O` [Escitalopram Oxalate] the same measures were 0.773 and 0.956.
`CNCCC(Oc1ccc(C(F)(F)F)cc1)c1ccccc1.Cl` (stereo not drawn) [Fluoxetine hydrochloride]: the bioluminescence was 1.74 in assay [1] and 0.924 in assay [2].
As for `O.O.O.O.O.O.O.O=C1CN(/N=C/c2ccc(-c3ccc([N+](=O)[O-])cc3)o2)C(=O)[N-]1.O=C1CN(/N=C/c2ccc(-c3ccc([N+](=O)[O-])cc3)o2)C(=O)[N-]1.[Na+].[Na+]` [Dantrolene sodium hemiheptahydrate], the bioluminescence in assay [1] worked out at 2.4; in assay [2], 2.84.
For `CC/C(=C(\c1ccccc1)c1ccc(OCCN(C)C)cc1)c1ccccc1.O=C(O)CC(O)(CC(=O)O)C(=O)O` [Tamoxifen Z-isomer citrate] the same measures were 1.41 and 6.34.
For `CC[C@H](C)C(=O)O[C@H]1C[C@@H](C)C=C2C=C[C@H](C)[C@H](CC[C@@H]3C[C@@H](O)CC(=O)O3)[C@H]21` [Lovastatin] the same measures were 1.02 and 0.3.
